Our source for the AC50 and outcome values is PubChem BioAssay (EPA / NIEHS).

Activity calls are given as the source filed them. Rule for the calls: active = hit-call score of the fitted dose curve at least 0.9, where 1 is the maximum; inactive = score below 0.9.

Read-out in experiment [1]: Matrix Metallopeptidase 1 (MMP1), MMP1 (gene 4312)
The experiment is described as follows: BSK_hDFCGF_MMP1: BioMAP Diversity Plus: hDFCGF Assay for Matrix Metallopeptidase 1 (MMP1) Biomarker Activity (AID 2283064). The conditions noted are these: primary human foreskin fibroblasts; actives raise or lower the signal. The procedure, abridged:
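Primary human foreskin fibroblasts in the hDFCGF system were dosed with test chemical, and MMP1 was measured by ELISA 24 h later. Values come from bidirectional curve fitting against the DMSO baseline.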

Read-out in experiment [2]: Vascular cell adhesion molecule 1 (VCAM1), VCAM1 (gene 7412)
In words: BSK_hDFCGF_VCAM1: BioMAP Diversity Plus: hDFCGF Assay for Vascular cell adhesion molecule 1 (VCAM1) Biomarker Activity (AID 2283065).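 For AC50: VCAM-1 protein level quantified by ELISA after 24 h chemical exposure.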 Conditions: primary human foreskin fibroblasts; actives raise or lower the signal. The gist of the method: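 Cells are dosed, cultured for 24 h, then VCAM-1 is quantified by ELISA; signal increases and decreases are both fitted relative to DMSO.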

Read-out in experiment [3]: Plasminogen activator inhibitor-1 (PAI1), SERPINE1 (gene 5054)
In words: BSK_hDFCGF_PAI1: BioMAP Diversity Plus: hDFCGF Assay for Plasminogen activator inhibitor-1 (PAI1) Biomarker Activity (AID 2283066). Conditions: primary human foreskin fibroblasts; actives raise or lower the signal. The gist of the method:
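Human foreskin fibroblasts in the hDFCGF system were dosed with compound for 24 h; PAI-1 was quantified by ELISA. Bidirectional curve fitting used DMSO as negative control and baseline.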

Read-out in experiment [4]: Intercellular Adhesion Molecule 1 (ICAM1), ICAM1 (gene 3383)
The experiment is described as follows: BSK_KF3CT_ICAM1: BioMAP Diversity Plus: KF3CT Assay for Intercellular Adhesion Molecule 1 (ICAM1) Biomarker Activity (AID 2283067). Conditions: primary human keratinocytes with fibroblasts; actives raise or lower the signal. The gist of the method:
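Dose the keratinocyte/fibroblast co-culture, wait 24 h, measure ICAM-1 by ELISA, then fit increases or decreases against DMSO. Cytotoxicity is checked in parallel cultures by SRB total-protein staining.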

Read-out in experiment [5]: Interferon-gamma inducible Protein 10 (IP10), CXCL10 (gene 3627)
The experiment is described as follows: BSK_KF3CT_IP10: BioMAP Diversity Plus: KF3CT Assay for Interferon-gamma inducible Protein 10 (IP10) Biomarker Activity (AID 2283068). Conditions: primary human keratinocytes with fibroblasts; actives raise or lower the signal. The procedure, abridged:
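In a primary skin co-culture of keratinocytes and fibroblasts, IP-10 is quantified by ELISA at 24 h after dosing. SRB staining of parallel wells monitors overt toxicity. Curves are fitted both directions against DMSO.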

Experiment [6] can be described thus: BSK_KF3CT_SRB: Viability Assessment in the BioMAP Diversity Plus: KF3CT Assay (AID 2283069). The conditions noted are these: primary human keratinocytes with fibroblasts. The procedure, abridged:
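Human primary keratinocyte plus foreskin fibroblast co-culture exposed to chemicals for 24 h. Total protein measured by 0.1% sulforhodamine B staining after 10% TCA fixation, read at 560 nm; bidirectional fitting versus DMSO baseline.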

Read-out in experiment [7]: Interleukin-1 alpha (IL1a), IL1A (gene 3552)
In words: BSK_KF3CT_IL1a: BioMAP Diversity Plus: KF3CT Assay for Interleukin-1 alpha (IL1a) Biomarker Activity (AID 2283070). Conditions: primary human keratinocytes with fibroblasts; actives raise or lower the signal. The procedure, abridged:
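Human keratinocyte plus foreskin fibroblast primary co-culture, sampled 24 h after chemical dosing. IL-1a measured by ELISA; responses fitted bidirectionally against DMSO baseline (negative control), so gain or loss of signal both count.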

Read-out in experiment [8]: TIMP metallopeptidase inhibitor 2 (TIMP2), TIMP2 (gene 7077)
The experiment is described as follows: BSK_KF3CT_TIMP2: BioMAP Diversity Plus: KF3CT Assay for TIMP metallopeptidase inhibitor 2 (TIMP2) Biomarker Activity (AID 2283071). Conditions: primary human keratinocytes with fibroblasts; actives raise or lower the signal. The procedure, abridged:
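Human primary keratinocyte/foreskin fibroblast co-culture dosed with chemical and sampled at 24 h. TIMP-2 levels quantified by ELISA; bidirectional fitting against DMSO negative control as baseline.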

Read-out in experiment [9]: C-C motif chemokine 2 (Homo sapiens) (UniProt P13500)
The experiment is described as follows: BSK_KF3CT_MCP1: BioMAP Diversity Plus: KF3CT Assay for Monocyte Chemoattractant Protein 1 (MCP1/CCL2) Biomarker Activity (AID 2283073). The conditions noted are these: primary human keratinocytes with fibroblasts; actives raise or lower the signal. The procedure, abridged: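 Keratinocytes and foreskin fibroblasts were co-cultured, dosed with chemical, and sampled 24 h later. MCP-1 was quantified by ELISA, and the endpoint was analyzed with bidirectional fitting using DMSO as negative control.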

Read-out in experiment [10]: Matrix Metallopeptidase 9 (MMP9), MMP9 (gene 4318)
The experiment is described as follows: BSK_KF3CT_MMP9: BioMAP Diversity Plus: KF3CT Assay for Matrix Metallopeptidase 9 (MMP9) Biomarker Activity (AID 2283074).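 For AC50: MMP9 protein level quantified by ELISA in the co-culture.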 The conditions noted are these: primary human keratinocytes with fibroblasts; actives raise or lower the signal. The procedure, abridged:
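Keratinocyte plus foreskin fibroblast human primary skin co-culture was dosed with chemical and MMP-9 was quantified by ELISA 24 h later. Bidirectional curve fitting used DMSO as negative control and activity baseline.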

Read-out in experiment [11]: urokinase plasminogen activator (uPA), PLAU (gene 5328)
The experiment is described as follows: BSK_KF3CT_uPA: BioMAP Diversity Plus: KF3CT Assay for urokinase plasminogen activator (uPA) Biomarker Activity (AID 2283075). The conditions noted are these: primary human keratinocytes with fibroblasts; actives raise or lower the signal. The procedure, abridged:
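Human keratinocyte plus foreskin fibroblast primary co-culture exposed to chemical for 24 h. uPA levels were quantified by ELISA, and activity was fitted bidirectionally against a DMSO negative-control baseline.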

Read-out in experiment [12]: CD40, CD40 (gene 958)
The experiment is described as follows: BSK_LPS_CD40: BioMAP Diversity Plus: LPS Assay for CD40 Biomarker Activity (AID 2283076). The conditions noted are these: primary human HUVEC with PBMC; actives raise or lower the signal. The gist of the method: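 CD40 signal, measured by ELISA, is fitted in both directions relative to DMSO vehicle. The system is an LPS-driven human vascular primary co-culture of endothelial cells and PBMC, sampled 24 h after compound addition.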

Read-out in experiment [13]: E-selectin (Homo sapiens) (UniProt P16581)
In words: BSK_LPS_Eselectin: BioMAP Diversity Plus: LPS Assay for Eselectin Biomarker Activity (AID 2283077). The conditions noted are these: primary human HUVEC with PBMC; actives raise or lower the signal. The procedure, abridged: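 Signal of E-selectin, detected by ELISA, served as the endpoint; cells were umbilical vein endothelium with PBMC, read 24 h after treatment. DMSO defined baseline, and both increases and decreases were fitted.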

Read-out in experiment [14]: Interleukin-8 (IL8), CXCL8 (gene 3576)
In words: BSK_LPS_IL8: BioMAP Diversity Plus: LPS Assay for Interleukin-8 (IL8) Biomarker Activity (AID 2283078). The conditions noted are these: primary human HUVEC with PBMC; actives raise or lower the signal. The gist of the method:
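Endothelial cells and PBMC from human donors are co-cultured, treated with chemicals and LPS, then assayed for IL-8 by ELISA after 24 h. Parallel SRB staining (0.1% SRB after 10% TCA fixation, 560 nm) flags cytotoxicity.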

Experiment [15] is described as follows: BSK_LPS_SRB: Viability Assessment in the BioMAP Diversity Plus: LPS Assay (AID 2283079).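 Note: total protein by sulforhodamine B absorbance as a cytotoxicity measure; measured one day after compound addition.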 The conditions noted are these: primary human HUVEC with PBMC. The procedure, abridged:
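Overt cytotoxicity was gauged by sulforhodamine B total-protein staining in a primary human vascular endothelial and mononuclear cell co-culture 24 h post-dosing. Activity was fitted in both directions relative to DMSO.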

Read-out in experiment [16]: Monocyte Chemoattractant Protein-1 (MCP1), CCL2 (gene 6347)
The experiment is described as follows: BSK_LPS_MCP1: BioMAP Diversity Plus: LPS Assay for Monocyte Chemoattractant Protein-1 (MCP1) Biomarker Activity (AID 2283081).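 For AC50: secreted MCP-1 protein quantified by ELISA in culture supernatant.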 Conditions: primary human HUVEC with PBMC; actives raise or lower the signal. The procedure, abridged:
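LPS-stimulated HUVEC/PBMC co-culture; chemical, 24 h; MCP-1 by ELISA; bidirectional fit vs DMSO; cytotoxicity via SRB (0.1% stain, 10% TCA fix, 560 nm) in parallel wells.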

Experiment [17] is described as follows: BSK_LPS_PGE2: BioMAP Diversity Plus: LPS Assay for Prostaglandin E2 (PGE2) Biomarker Activity (AID 2283082).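 For AC50: secreted prostaglandin E2 measured by ELISA in LPS-stimulated co-culture.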 Conditions: primary human HUVEC with PBMC; actives raise or lower the signal. The procedure, abridged:
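HUVEC plus PBMC co-culture stimulated with LPS; secreted PGE2 quantified by ELISA 24 h after chemical dosing. Activity fitted bidirectionally against DMSO as negative control and baseline; parallel SRB total-protein staining served as cytotoxicity check.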

Read-out in experiment [18]: Monokine induced gamma interferon (MIG), CXCL9 (gene 4283)
The experiment is described as follows: BSK_hDFCGF_MIG: BioMAP Diversity Plus: hDFCGF Assay for Monokine induced gamma interferon (MIG) Biomarker Activity (AID 2283063). Conditions: primary human foreskin fibroblasts; actives raise or lower the signal. The gist of the method:
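MIG signal, determined by ELISA, reflects 24 h chemical exposure of human skin primary fibroblasts. DMSO serves as negative control and baseline.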

Read-out in experiment [19]: Interleukin-1 alpha (IL1a), IL1A (gene 3552)
In words: BSK_LPS_IL1a: BioMAP Diversity Plus: LPS Assay for Interleukin-1 alpha (IL1a) Biomarker Activity (AID 2283080). The conditions noted are these: primary human HUVEC with PBMC; actives raise or lower the signal. The procedure, abridged: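 Measured: IL-1 alpha via ELISA at 24 h in LPS-activated human umbilical vein endothelium–PBMC co-culture. Baseline: DMSO, bidirectional fitting.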

Chain of E-selectin (Homo sapiens) (P16581 whole entry, looked up): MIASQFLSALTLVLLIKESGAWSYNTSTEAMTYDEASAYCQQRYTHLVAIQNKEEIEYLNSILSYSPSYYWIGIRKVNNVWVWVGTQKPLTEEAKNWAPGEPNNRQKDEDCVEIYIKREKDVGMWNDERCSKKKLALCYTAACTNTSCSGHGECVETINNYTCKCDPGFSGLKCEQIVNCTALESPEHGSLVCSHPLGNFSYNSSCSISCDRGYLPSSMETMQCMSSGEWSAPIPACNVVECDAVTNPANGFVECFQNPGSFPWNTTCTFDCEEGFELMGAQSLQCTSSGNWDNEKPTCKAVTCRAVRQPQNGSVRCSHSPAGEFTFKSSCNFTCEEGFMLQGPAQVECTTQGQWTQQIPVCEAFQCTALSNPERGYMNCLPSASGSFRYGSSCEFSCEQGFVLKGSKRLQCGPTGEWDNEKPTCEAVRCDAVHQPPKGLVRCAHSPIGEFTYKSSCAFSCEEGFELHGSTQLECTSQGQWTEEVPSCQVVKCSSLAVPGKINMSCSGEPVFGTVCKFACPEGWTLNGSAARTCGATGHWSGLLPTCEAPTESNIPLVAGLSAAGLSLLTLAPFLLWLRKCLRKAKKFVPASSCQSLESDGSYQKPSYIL

Usually AC50 stands for the concentration at which the activity in the assay is half-maximal. Turning to `CCN(CC)C(=S)SSC(=S)N(CC)CC`, the concentration at half-maximal activity (AC50) is 3.27 µM (active) in experiment [1]; 1.56 µM (active) in experiment [2]; 3.95 µM (active) in experiment [3]; 13.5 µM (active) in [4]; 9.46 µM (active) in [5]; 9.96 µM (active) in experiment [6]. The AC50 in [7] is 13.4 µM (active); in [8] it was 12.4 µM (active); in [9] it was 10.5 µM (active); in [10], 14.2 µM (active); in experiment [11], 14.8 µM (active); in experiment [12], 30.4 µM (active). In addition, the AC50 in experiment [13] is 34.8 µM (active); in experiment [14], 29.7 µM (active); in experiment [15], 31.1 µM (active); in [16], 29.5 µM (active); in experiment [17], 14.9 µM (active).

Regarding `CCn1nc(C)c2c1C(=O)NCC(c1ccc(O)cc1)=N2`, the result in experiment [18], in [1], in experiment [2], in [4], in [5] and in [6] was inactive. The result in [7], in experiment [8], in experiment [9], in experiment [10], in experiment [11] and in experiment [12] was inactive. Moreover, the result in experiment [13], in [14], in experiment [15], in experiment [19], in experiment [16] and in [17] was inactive. In addition, the AC50 in experiment [3] was 1.14 µM (active).

`FC(F)=C(F)C(F)(F)C(F)(F)C(F)(F)C(F)(F)C(F)(F)C(F)(F)F`: the result in experiment [18], in experiment [1], in experiment [2], in [3], in experiment [4] and in experiment [5] was inactive. Besides, the result in experiment [6], in experiment [7], in experiment [8], in [9], in experiment [10] and in experiment [11] was inactive. In addition, the result in [12], in experiment [13], in experiment [14], in experiment [15], in experiment [19] and in experiment [16] was inactive. In experiment [17], the result was inactive.

Regarding `CCc1cccc(CC)c1N`, the result in [18], in [1], in experiment [2], in experiment [3], in [4] and in experiment [5] was inactive. Besides, the result in experiment [6], in experiment [7], in experiment [8], in [9], in [10] and in [11] was inactive. In addition, the outcome in experiment [12], in experiment [13], in experiment [14], in [15], in experiment [19] and in experiment [16] was inactive. Also, the outcome in [17] was inactive.

Consider `O=C(Cl)C(F)(F)C(F)(F)C(F)(F)C(=O)Cl`, for which the outcome in [18], in [1], in experiment [2], in [3], in experiment [4] and in experiment [5] was inactive. In addition, the result in experiment [6], in [7], in experiment [8], in [9], in experiment [10] and in [11] was inactive. The outcome in [12], in experiment [13], in [14], in [15], in experiment [19] and in [16] was inactive. For the same molecule, the outcome in experiment [17] was inactive.

Turning to `NC(=O)N(O)[C@@H]1COc2cc(OCc3ccccc3)ccc21`, the outcome in experiment [18], in experiment [1], in experiment [2], in [3], in [4] and in experiment [5] was inactive. Also, the outcome in experiment [6], in [7], in [8], in experiment [9], in [10] and in [11] was inactive. The outcome in experiment [12], in experiment [13], in experiment [14], in experiment [15], in experiment [19] and in experiment [16] was inactive. Also, the AC50 in experiment [17] is 3.45 µM (active).

With `O=C1CN(N=Cc2ccc([N+](=O)[O-])o2)C(=O)N1`, the result in [18], in experiment [1], in [2], in experiment [3], in experiment [4] and in [5] was inactive. The outcome in experiment [6], in experiment [7], in experiment [8], in [9], in experiment [10] and in experiment [11] was inactive. For the same molecule, the result in experiment [12], in experiment [13], in [14], in experiment [15], in experiment [19] and in experiment [16] was inactive. Further, the result in experiment [17] was inactive.
